# Laboratory results as given in PubChem BioAssay AID588402 (Sanford-Burnham Center for Chemical Genomics, 2011).
# Among all 1,600 compounds or so, about 1,100 (69%) were called active. Rule as the data show it: active = inhibition above about 50%; inactive = the rest. The set was probably picked from earlier hits. These entries were drawn from the full list.
# Biological target: Phospholipase A2 (Homo sapiens) (UniProt P04054)
# Assay: PLA2 enzyme inhibition, counter-screen for ATG4B inhibitor project, biochemical, single concentration, uHTS hits (AID 588402)
# Conditions: purified PLA2, NBD-C6-HPC fluorescence, 45 min; at 8.33 µM; active compounds read high
# Phospholipase A2 (Homo sapiens), sequence (P04054 whole entry, looked up): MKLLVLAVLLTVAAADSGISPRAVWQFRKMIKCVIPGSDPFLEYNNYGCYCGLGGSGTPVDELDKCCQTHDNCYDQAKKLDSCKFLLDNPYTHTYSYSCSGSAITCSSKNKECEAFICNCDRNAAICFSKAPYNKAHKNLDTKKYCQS
row,Structure (SMILES),inhibition
1,O=C1Nc2cc(Cl)c(Cl)cc2N(O)N1c1cc(Cl)cc(Cl)c1,39.8% (inactive)
2,Cc1cccc(NC(=S)NCCc2ccc(Cl)cc2)c1C,57.9% (active)
3,NC(=O)c1sc2nc3c(c(-c4ccccc4)c2c1N)CCC3,46.6% (inactive)
4,COC(=O)c1c(NC(=O)COC(=O)[C@@H](NS(=O)(=O)c2ccccc2)C(C)C)sc2c1CCC2,81.7% (active)
5,CCOC(=O)c1c(C)[nH]c2c1-c1ccccc1C(=O)C2=O,-20.8% (inactive)
6,NC(=O)Cc1ccc2sc(-c3ccccc3)nc2c1,79.7% (active)
7,CCOC(=O)c1c(-c2ccccc2)oc2cc(Br)c(O)c(C=O)c12,40.9% (inactive)
8,CC1=C/C(=N\S(=O)(=O)c2ccccc2)C(C(C)C)=CC1=O,84.4% (active)
9,Cc1ccc(-c2cc(C(=O)N3CCc4ccccc4C3)no2)cc1,43.8% (inactive)
10,CCN1CCN(c2c(Cl)cccc2NC(=O)c2ccc(Br)o2)CC1,61.6% (active)
11,OC(CNCc1ccc(Cl)c(Cl)c1)c1ccccc1 (stereo not drawn),38.9% (inactive)
12,c1ccc(C2=Nc3cccc4cccc(c34)N2)cc1,58.5% (active)
13,Cc1c(Cl)cccc1NC(=S)NCc1ccc2c(c1)OCO2,62.1% (active)
14,Cc1nn(-c2ccccc2)c(C)c1/C=N/NC(=O)CSc1nc2ccccc2c(=O)n1-c1ccccc1,31.8% (inactive)
15,Cc1c(Cl)cccc1NC(=O)Nc1ccc(C(=O)N2CCCC2)cc1,56.6% (active)
16,Cc1ccc(N=C2NC(=O)/C(=C/C=C/c3ccco3)S2)cc1C,36.4% (inactive)
17,O=c1c2sccc2nc(SCc2cc(=O)n3ccccc3n2)n1-c1ccc(Br)cc1,51.5% (active)
18,O=C(C(=O)N1CCc2ccccc2C1)c1c[nH]c2ccccc12,71% (active)
19,COC(=O)N/N=C/c1cn(CCCOc2ccc(C)cc2)c2ccccc12,43% (inactive)
20,CN(Cc1c(F)cccc1Cl)S(=O)(=O)c1cccs1,58.8% (active)
21,CCc1cccc(C)c1N1C(=O)CN(Cc2ccccc2)C1=S,92.4% (active)
22,CC(C)(C)C1CCc2c(sc3nc(SCC(N)=O)nc(N)c23)C1 (stereo not drawn),47.6% (inactive)
23,Fc1cccc(Cl)c1CSc1ccc(-c2ccco2)nn1,49.5% (inactive)
24,O=C1c2ccccc2C(=O)N1Cc1cc(-c2ccccc2Cl)no1,64.2% (active)

row,Structure (SMILES),inhibition
1,O=C(NCc1ccccc1)[C@H]1C[C@@H]1[C@H](NP(=O)(c1ccccc1)c1ccccc1)c1ccccc1,79% (active)
2,Cc1ncc(CC(=O)n2cc(C(=O)c3cc(Cl)ccc3O)cn2)s1,84.3% (active)
3,Cc1cccc(NC(=S)Nc2ccc(Cl)c(Cl)c2)c1,60.1% (active)
4,CCCOc1ccc2c3c(c(=O)oc2c1OCCC)CCC3,40.9% (inactive)
5,CCCC1=Nc2cc(C(=O)NCc3ccco3)ccc2Sc2ccccc21,46.3% (inactive)
6,Cc1c(NC(=S)NCc2ccc(F)cc2)cccc1[N+](=O)[O-],70.7% (active)
7,O=C(CSc1nc(-c2ccccc2)cs1)Nc1cccc([N+](=O)[O-])c1,16.5% (inactive)
8,O=C(O)C(c1ccccc1)N1C(=O)/C(=C\c2ccc(-c3cccc(Cl)c3)o2)SC1=S (stereo not drawn),45% (inactive)
9,Cc1cccc(C)c1N1CCN(S(=O)(=O)N2CCCCC2)CC1,54.3% (active)
10,Cc1cccc(C)c1-n1c(C)cc(/C=C2\C(=O)NN(c3ccccc3)C2=O)c1C,63.7% (active)
11,Cc1nc(SCC(=O)N2CCc3ccccc3C2)c2c(C)c(C)sc2n1,76.5% (active)
12,CCOc1ccc(-n2c(SC(C)C(=O)OC)nc3c(c2=O)SCC3)cc1 (stereo not drawn),56.4% (active)
13,CCOC(=O)N/N=C/c1cn(Cc2ccccc2Cl)c2ccccc12,48.2% (inactive)
14,Cc1ccc(CSc2nc(-c3ccccc3)c(C#N)c(=O)[nH]2)cc1,32.1% (inactive)
15,FC(F)(F)c1cccc(NC(=S)Nc2cccc(Cl)c2)c1,70.8% (active)
16,Cc1ccc(Nc2ccc(C(N)=O)cc2[N+](=O)[O-])cc1,59.4% (active)
17,Clc1ccccc1CSc1nnc(-c2ccco2)c(-c2ccco2)n1,34.9% (inactive)
18,O=C(/C=C/c1ccc(Cl)cc1)N1CCN(c2ccccc2[N+](=O)[O-])CC1,53% (active)
19,O=C(N[C@@H](Cc1c[nH]c2ccccc12)C(=O)O)OCC1c2ccccc2-c2ccccc21,72.1% (active)
20,CCCc1nc2c(c(=O)c3ccccc3n2C)c(=O)n1C1CCCCCC1,-14.6% (inactive)
21,CC(=O)c1c(C)n(-c2ccc(N(C)C)cc2)c2ccc(OCC(N)=O)cc12,82.6% (active)
22,Cc1c(Cl)c([N+](=O)[O-])nn1Cc1ccc(C(=O)N/N=C\c2cc(Cl)ccc2O)o1,72.6% (active)
23,Cc1ccc(Oc2cc(NC(=O)CCCn3nc(C)c([N+](=O)[O-])c3C)cc([N+](=O)[O-])c2)cc1,63% (active)
24,Fc1ccc2[nH]c3c(N4CCN(Cc5ccc6c(c5)OCO6)CC4)ncnc3c2c1,48.4% (inactive)
